This note sets out measurements from PubChem BioAssay (EPA / NIEHS).

Assay [1] concerns the target Cellular tumor antigen p53 (Homo sapiens) (UniProt P04637). As to the kind of experiment: TOX21_p53_BLA_p2_ratio: Tox21 HCT-116 p53 Agonism Beta-lactamase Assay, Ratio, Phase 2 (AID 2283592). The method in brief:
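In this cell-based reporter format, HCT116 cells were dosed with chemicals delivered from DMSO by 217-fold dilution and incubated 16 h at 37C. Emission at 460 and 530 nm after 2 h CCF4-AM loading provided the ratio, fitted upward versus DMSO.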

Assay [2] can be described thus: TOX21_p53_BLA_p3_viability: Viability Assessment in the Tox21 HCT-116 p53 Agonism Beta-lactamase Assay, Phase 3 (AID 2283593).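 Also: cells exposed to compound for 16 h before reading.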 The method in brief:
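HCT-116 cells (4000/well) rested 5 h at 37C, then got DMSO compounds by pin tool (217-fold dilution) for 16 h at 37C, 5% CO2. After the bla read, CellTiter-Glo was added and luminescence read at 30 min, room temperature.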

The target in assay [3] is Cellular tumor antigen p53 (Homo sapiens) (UniProt P04637). As to the kind of experiment: TOX21_p53_BLA_p3_ratio: Tox21 HCT-116 p53 Agonism Beta-lactamase Assay, Ratio, Phase 3 (AID 2283596). The method in brief: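 HCT116 p53-bla cells (4000/well) given compound in DMSO (217-fold dilution) after 5 h, incubated 16 h at 37C. CCF4-AM substrate 2 h at room temperature; 460/530 nm emission ratio, gain fitted against DMSO.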

Assay [4] is described as follows: TOX21_p53_BLA_p4_viability: Viability Assessment in the Tox21 HCT-116 p53 Agonism Beta-lactamase Assay, Phase 4 (AID 2283597).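 Also: hits lower the luminescence signal meaning cytotoxicity.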 The method in brief:
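We seeded HCT116 p53 reporter cells at 4000/well and waited 5 h. We then added compounds in DMSO at a 217-fold dilution and incubated for 16 h. Viability was read as CellTiter-Glo luminescence after 30 min at RT.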

Assay [5] addresses Cellular tumor antigen p53 (Homo sapiens) (UniProt P04637). As to the kind of experiment: TOX21_p53_BLA_p5_ratio: Tox21 HCT-116 p53 Agonism Beta-lactamase Assay, Ratio, Phase 5 (AID 2283599). The method in brief: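 HCT-116 cells carrying a p53-inducible beta-lactamase reporter were seeded at 4000 cells/well and dosed after 5 h with compound in DMSO (217-fold dilution). After 16 h at 37C, CCF4-AM substrate was added for 2 h, and the 460/530 nm emission ratio was scored as gain-of-signal versus DMSO.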

Assay [6] in a line: TOX21_p53_BLA_p5_viability: Viability Assessment in the Tox21 HCT-116 p53 Agonism Beta-lactamase Assay, Phase 5 (AID 2283600). The method in brief:
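Compounds, pinned from DMSO at 217-fold dilution, were left on the cells for 16 h. The viability endpoint was ATP content measured by CellTiter-Glo luminescence, where falling signal reflects cytotoxicity.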

In assay [7] the target is Cellular tumor antigen p53 (Homo sapiens) (UniProt P04637). The assay can be described thus: TOX21_p53_BLA_p4_ratio: Tox21 HCT-116 p53 Agonism Beta-lactamase Assay, Ratio, Phase 4 (AID 2283601). The method in brief: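 HCT116 cells carrying an inducible beta-lactamase reporter were plated at 4000 cells/well, rested 5 h, then exposed to compounds in DMSO (217-fold dilution) for 16 h at 37C. CCF4-AM substrate was loaded 2 h at room temperature; 460/530 nm emission ratio scored gain-of-signal versus DMSO.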

Assay [8] can be described thus: Tanguay_ZF_120hpf_MORT_legacy: (Legacy) Oregon State University Tanguay Lab 120 Hour Post-fertilization zebrafish Assay for Mortality (AID 2283633).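 As to AC50: fitted as increase in binary mortality versus DMSO negative control.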 The method in brief:
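Brightfield scoring of embryo death (binary) at 24 and 120 hpf; static exposure 6–120 hpf, 28C, sealed and foil-covered. Pronase-dechorionated 5D wild-type larvae, single embryo per well. DMSO 0.64% v/v; trimethyltin chloride 5uM positive control.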

A short description of assay [9]: Tanguay_ZF_120hpf_YSE_legacy: (Legacy) Oregon State University Tanguay Lab 120 Hour Post-fertilization zebrafish Assay for Yolk Sac Edema (AID 2283634).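 As to AC50: actives raise the incidence of yolk sac edema above the DMSO baseline.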 The method in brief: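 Binary brightfield scoring of yolk sac edema at 120 hpf; DMSO baseline, gain-of-signal fitting. Dechorionated 5D larvae, one per well, static exposure 6–120 hpf, 28C, 0.64% DMSO. Dead embryos not scored.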

Assay [10] can be described thus: TOX21_p53_BLA_p2_viability: Viability Assessment in the Tox21 HCT-116 p53 Agonism Beta-lactamase Assay, Phase 2 (AID 2283591).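 Also: compound exposure lasted 16 h at 37 °C; actives lower the ATP signal meaning cytotoxicity.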 The method in brief:
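HCT-116 p53-bla cells (4000/well) rested 5 h at 37C, then received compounds in DMSO (217-fold dilution) for 16 h at 37C, 5% CO2. After the CCF4 read, CellTiter-Glo was added; ATP luminescence was read after 30 min at room temperature.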

Where “and” joins values, the source holds several entries; their conditions need not be identical. Identical values can stand only once. Inconclusive results are not listed. Some compounds were tested as several samples or in several runs, with calls that do not always agree. Calls of active or inactive are those of the source. The calls were made as follows: active = hit-call score of the fitted dose curve at least 0.9, where 1 is the maximum; inconclusive = response in the unintended direction; inactive = score below 0.9.

What is called AC50 is the midpoint of the concentration-response curve, whichever way the signal moves.

Chain of Cellular tumor antigen p53 (Homo sapiens) (P04637 whole entry, looked up): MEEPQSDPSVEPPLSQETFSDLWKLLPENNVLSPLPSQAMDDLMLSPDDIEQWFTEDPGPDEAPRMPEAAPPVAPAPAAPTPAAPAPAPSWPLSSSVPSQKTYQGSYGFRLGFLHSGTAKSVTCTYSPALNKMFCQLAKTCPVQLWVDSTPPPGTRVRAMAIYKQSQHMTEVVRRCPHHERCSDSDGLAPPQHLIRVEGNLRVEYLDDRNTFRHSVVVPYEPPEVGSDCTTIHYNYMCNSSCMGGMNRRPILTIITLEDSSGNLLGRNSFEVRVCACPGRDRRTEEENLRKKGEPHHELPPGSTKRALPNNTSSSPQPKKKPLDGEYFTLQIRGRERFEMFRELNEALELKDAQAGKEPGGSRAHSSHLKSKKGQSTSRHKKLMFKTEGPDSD

On to `CN(C)c1ccc(N=NS(=O)(=O)O)cc1`, for which the result in [1], in assay [2], in [3], in assay [4], in [5] and in [6] was inactive. Also, the outcome in assay [7], in assay [8] and in [9] was inactive.
Turning to `O=C1OC(=O)C2C3C=CC(C3)C12` (stereo not drawn), the result in assay [1], in assay [2], in assay [3], in assay [4], in assay [5] and in assay [6] was inactive. The result in assay [7] and in [8] was inactive.
On to `CCn1nc(Cc2ccccc2)cc1C1CCN(C[C@H]2C[C@H](N(C)[C@@H](C(=O)O)C(C)C)C[C@@H]2c2cccc(F)c2)CC1`, for which the result in assay [10], in assay [2], in [4], in [5], in assay [6] and in [8] was inactive. Moreover, the result in assay [9] was inactive.
`CC[C@H](C)C(=O)O[C@H]1C[C@@H](C)C=C2C=C[C@H](C)[C@H](CC[C@@H]3C[C@@H](O)CC(=O)O3)[C@H]21`: the AC50 in assay [1] is 84.3 µM (active); in assay [2], 82.5 µM (active) and 35.6 µM (active); in assay [4], 79.2 µM (active) and 27.4 µM (active); in assay [5], 97.1 µM (active) and 37.7 µM (active); in [6], 91.2 µM (active) and 33.6 µM (active); in [7], 97.1 µM (active). Moreover, in [8], the AC50 is 1.33 µM (active). Besides, the outcome in [1], in assay [2], in assay [3], in [4], in [5] and in assay [6] was inactive. Further, the outcome in assay [7] and in assay [9] was inactive.
Consider `CC(C)=CCC/C(C)=C/CO`, for which the outcome in [1], in [2], in assay [3], in assay [4], in assay [5] and in assay [6] was inactive. Further, the outcome in assay [7], in assay [8] and in [9] was inactive.
`COc1cccc(-c2ccc(/C=C\CN3CCCCCC3)cc2Cl)c1`: the AC50 is 70.5 µM (active) in assay [1], 52.5 µM (active) in assay [4], 73.8 µM (active) in assay [7] and 32.4 µM (active) in assay [8]. For the same molecule, the outcome in [2], in assay [3], in [5] and in assay [6] was inactive.
For `CN(C)c1ccc(Cc2ccc(N(C)C)cc2)cc1`, the outcome in [1], in assay [2], in assay [3], in assay [4], in assay [5] and in assay [6] was inactive. Further, the outcome in [7], in assay [8] and in assay [9] was inactive.
As to `O=C(O)c1cc(N=Nc2ccc(S(=O)(=O)Nc3ccccn3)cc2)ccc1O`, the outcome in [1], in [2], in assay [3], in [4], in [5] and in [6] was inactive. Further, the outcome in assay [7] and in [8] was inactive.
For `COc1ccc(-n2nc(C(F)F)cc2-c2ccc(S(C)=O)cc2)cc1` (stereo not drawn), the result in [1], in [2], in [3], in [4], in assay [5] and in [8] was inactive.
With `Cc1ccc(N)cc1O`, the result in [1], in [2], in assay [3], in assay [4], in [5] and in assay [6] was inactive. For the same molecule, the result in assay [7] and in assay [8] was inactive.
On to `CC(C)c1cccc(C(C)C)c1N1C(=O)c2ccc(O)cc2C1=O`, for which the AC50 in [1] was 1.77 µM (active); in assay [2] it was 74.9 µM (active); in assay [4], 68.4 µM (active); in [5], 2.05 µM (active); in assay [6] it was 79 µM (active); in [7], 69.5 µM (active). Also, the AC50 in assay [8] was 26.9 µM (active). Besides, the result in assay [3] was inactive.
Turning to `CC(=O)OC[C@H]1O[C@@](COC(C)=O)(O[C@H]2O[C@H](COC(C)=O)[C@@H](OC(C)=O)[C@H](OC(C)=O)[C@H]2OC(C)=O)[C@@H](OC(C)=O)[C@@H]1OC(C)=O`, the result in assay [1], in assay [2], in assay [3], in assay [4], in assay [5] and in assay [8] was inactive.
In the case of `Cc1[nH]cnc1C[C@H]1CCc2c(C)c3ccccc3n2C1=O`, the outcome in assay [1], in assay [2], in [4], in assay [5], in [6] and in assay [7] was inactive. The call in [8] and in [9] was inactive. The AC50 in assay [3] was 63.9 µM (active); in assay [4], 41 µM (active).
For `CCOCCOCCOCCO`, the molecule was classed as inactive in assay [10], in assay [1], in assay [3], in assay [5], in assay [7] and in assay [8]. The result in assay [9] was inactive.
For `O=C(NS(=O)(=O)/C=C/c1ccccc1)c1ccc(F)cc1Cl`, the result in [10], in [8] and in assay [9] was inactive. In addition, the AC50 in assay [1] is 13 µM (active); in assay [3], 24.9 µM (active); in assay [5], 13.5 µM (active); in assay [7], 22 µM (active).
With `O=C(CCCCCCCCc1cccnc1)N1CCC(C=C(c2ccccc2)c2ccccc2)CC1`, the outcome in assay [1], in assay [4], in [5], in [7] and in [8] was inactive. Further, the AC50 in assay [2] is 28.2 µM (active); in assay [3] it was 43.2 µM (active); in assay [6] it was 13.9 µM (active).
With `CC/C(=C\C(=N/O)C(N)=O)C(C)[N+](=O)[O-]` (stereo not drawn), the molecule was classed as inactive in assay [10], in [3], in assay [4], in assay [5], in assay [7] and in assay [8].
In the case of `O=C(O)c1cccc(N(Cc2cccnc2)c2ccc(OC(F)F)c(OC(F)F)c2)c1`, the outcome in assay [1], in [2], in [3], in assay [4], in assay [5] and in [7] was inactive. Further, the outcome in assay [8] and in assay [9] was inactive.
For `Nc1ccc(Nc2ccccc2)cc1`, the AC50 in assay [1] is 86 µM (active); in [8] it was 33.2 µM (active); in assay [9], 27.5 µM (active). Also, the result in assay [1], in [2], in assay [3], in [4], in assay [5] and in assay [6] was inactive. Further, the result in assay [7] was inactive.
For the molecule `CC(C)CCO`, the outcome in [1], in [2], in assay [4], in assay [6] and in assay [8] was inactive.
Turning to `O=C(O)CC(O)C(=O)O` (stereo not drawn), the result in [1], in [3], in assay [4], in assay [5], in assay [6] and in assay [7] was inactive. Besides, the molecule was classed as inactive in assay [8].
As for `CCOC(=O)CC(CC(=O)OCC)(OC(C)=O)C(=O)OCC`, the outcome in [1], in [2], in assay [6] and in assay [8] was inactive.
